Laboratory results as given in PubChem BioAssay AID2098 (Broad Institute, 2009).
Out of some 300,000 compounds screened, about 2,300 (0.77%) were called active. Shown is part of a subset that was picked to be rich in actives. A number with no mark means an inactive call.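 How the source made its calls: active means more than half of replicate wells show activity change below -50%, luminescence cut by over half; inconclusive means some wells, but at most half, below -50%; inactive means no replicate well below -50%.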

Assay: blocking HSF1-driven luciferase expression – cell-based, NIH3T3, luminescence, primary screen (AID 2098);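 further: luciferase reports HSF-1 transcriptional activity via heat shock element; 0% = median of DMSO wells and -100% = zero luminescence signal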
Details: NIH3T3-HGL HSE-luciferase, MG132-induced, luminescence 8 h; active compounds read low; screened at 7.5 µM (by protocol)
With `O=C(CCCN=C1NS(=O)(=O)c2ccccc21)OCC(=O)c1ccc(F)c(F)c1` the activity change, negative = inhibition was -2.57%. With `O=C(c1ccc(O)cc1)c1ccc(C(=O)O)c(C(=O)O)c1` the activity change, negative = inhibition was -68% (active). With `COC(=O)c1ccc(OCC(O)CN(CCO)CC(O)Cn2ccc3ccccc32)cc1` (stereo not given) the activity change, negative = inhibition was -1.93%. For `Cn1cccc1C(=O)OCC(=O)c1ccc(Br)s1`, the activity change, negative = inhibition was -97.9%. In the case of `O=C(O)c1cccc(NC(=O)c2cc(-c3cccc(Cl)c3)nc3ccccc23)c1`, the activity change, negative = inhibition is reported as -10.6%. For `COC(=O)/C=C\C(=O)Nc1cccc([N+](=O)[O-])c1`, the activity change, negative = inhibition was -76.8% (active). For `COc1ccccc1Cc1nc(-c2ccc(C)cc2)no1`, the activity change, negative = inhibition was 12%. Work on `COc1ccc(Cl)cc1C(=O)NNC(=S)NC1CCCC1` yielded an activity change, negative = inhibition of 6.56%. Work on `CN1CCN(c2cc(=O)n(-c3ccc(Cl)cc3)c(=O)[nH]2)CC1` yielded an activity change, negative = inhibition of -10.9%. `Cc1ccc2nc(SCC(=O)Nc3cccc4ccccc34)nc(=O)n2c1` gave an activity change, negative = inhibition of 4.93%. For `N/C(=N\OC(=O)CCC1CCCCC1)c1ccccn1`, the activity change, negative = inhibition was 17.7%. With `Cn1c(=N)n(CC(O)c2ccccc2)c2ccccc21` (stereo not given) the activity change, negative = inhibition was -64.8% (active). For `CC1CCN(CC(O)COc2ccc(C(=O)c3ccccc3)cc2)CC1` (stereo not given), the activity change, negative = inhibition was -15%. For `CCOC(=O)c1cccnc1NC(=O)c1ccncc1`, the activity change, negative = inhibition was -52.6% (active). `COc1ccc(NS(=O)(=O)c2ccc(C)c(C(=O)N(C)Cc3ccc(OC)cc3OC)c2)cc1` gave an activity change, negative = inhibition of -0.123%. With `C/C(=C/C(=O)N1CCN(C)CC1)C(=O)O` the activity change, negative = inhibition was -83.7% (active). Work on `CCOc1ccccc1NC(=O)c1cccnc1` yielded an activity change, negative = inhibition of -2.44%. `CC12CCC(=O)N1C(C(=O)NCCN1C(=O)S/C(=C\c3ccccc3F)C1=O)CS2` (stereo not given) showed an activity change, negative = inhibition of -0.188%. With `COCCCNC(=S)N1CCCC(c2nc3cc(C)c(C)cc3[nH]2)C1` (stereo not given) the activity change, negative = inhibition was 5.14%. With `C=CCOc1ccc(/C=C2\SC(=S)N(CCC(=O)O)C2=O)cc1` the activity change, negative = inhibition was -55% (active). With `O=C(CSc1ccccc1F)NC1CCS(=O)(=O)C1` (stereo not given) the activity change, negative = inhibition was -68.8% (active). With `O=C(Cn1c(=O)n(Cc2ccco2)c(=O)c2ccccc21)NCC1CCCO1` (stereo not given) the activity change, negative = inhibition was 0.503%. `Cc1ccc2nc(SCC(=O)N3CC(C)OC(C)C3)nc(=O)n2c1` (stereo not given) showed an activity change, negative = inhibition of 3.03%. In the case of `COc1cc(/C=N/NC(=O)c2ccc(N3CCCC3=O)cc2)ccc1O`, the activity change, negative = inhibition is reported as -2.17%. With `COc1ccc(/C=N/NC(=O)Nc2ccc3nsnc3c2)c(OC)c1` the activity change, negative = inhibition was 15.1%. In the case of `CN(C)S(=O)(=O)c1cccc(NC(=O)Cc2ccsc2)c1`, the activity change, negative = inhibition is reported as 5.64%. For `CCN(CC)CCNC(=O)CCCCCn1c(=O)[nH]c2cc(C(=O)OC)ccc2c1=O`, the activity change, negative = inhibition was -8.49%. `O=C(COC(=O)c1cccs1)Nc1ccccc1Cl` gave an activity change, negative = inhibition of 4.76%. Work on `O=C(CCCO)N/N=C/c1cc(Br)ccc1O` yielded an activity change, negative = inhibition of -13.7%. Work on `Cc1sc(NC(=O)c2ccc3ncsc3c2)c(C(N)=O)c1C` yielded an activity change, negative = inhibition of 18.5%. For `NC(=O)C1=C[C@H](c2csc3ccccc23)C[C@H](OCc2ccc(CO)cc2)O1`, the activity change, negative = inhibition was 5.45%. With `CC1(c2ccc(Cl)cc2Cl)NC(=O)N(CC(=O)Nc2cccnc2Cl)C1=O` (stereo not given) the activity change, negative = inhibition was 1.88%. In the case of `COC(=O)c1nc2n(n1)C(c1ccc([N+](=O)[O-])cc1)C(C(=O)Nc1ccc(Cl)cc1)=C(C)N2` (stereo not given), the activity change, negative = inhibition is reported as -14.3%. Work on `COc1ccccc1CNC(=O)CSc1nc(=O)n(Cc2ccncc2)c2c1CCC2` yielded an activity change, negative = inhibition of -0.526%. In the case of `CCOC(=O)c1cc(NC(=O)c2cccnc2)ccn1`, the activity change, negative = inhibition is reported as -72.9% (active). With `CS(=O)(=O)c1ccc(Cl)c(NC(=O)COC(=O)c2ncc(Cl)c(Cl)c2Cl)c1` the activity change, negative = inhibition was 0.97%. With `O=C(COc1ccccc1F)Nc1nc(-c2ccccn2)cs1` the activity change, negative = inhibition was -13.1%. In the case of `Cc1nc(-c2ccc(F)cc2)c(CC(=O)Nc2cccc(S(=O)(=O)N3CCOCC3)c2)s1`, the activity change, negative = inhibition is reported as 4.76%. In the case of `Cc1cccc(-n2ncc(Cl)c(Cl)c2=O)c1`, the activity change, negative = inhibition is reported as -95.3% (active). `COc1ccccc1NC(=O)C(C)OC(=O)CC1CCCC1` (stereo not given) gave an activity change, negative = inhibition of -4.1%. For `CCOC(=O)N1CCN(C(=O)CSc2nc(=O)n3cccc(C)c3n2)CC1`, the activity change, negative = inhibition was -2.47%. For `O=C(NC1CCCCC1)c1cc([N+](=O)[O-])ccc1N1CCOCC1`, the activity change, negative = inhibition was 0.205%. Work on `Clc1ccc(Nc2ccc3ccccc3n2)cc1` yielded an activity change, negative = inhibition of 6.43%. For `COC(=O)c1ccc(NS(=O)(=O)c2cc3c4c(c2)C(C)C(=O)N4CCC3)cc1` (stereo not given), the activity change, negative = inhibition was -0.43%. In the case of `Cc1cc2oc3ccc(NCCC4CCCN4C)cc3c(=O)c2cc1C` (stereo not given), the activity change, negative = inhibition is reported as 6.14%.
